The list is not random: actives were taken first. Their share in the collection is about 2.7%.
bovine MsrA act: bovine methionine sulfoxide reductase A activation | purified bovine MsrA, absorbance read-out | activation, % at 10.6 µM | 360,000 compounds, 0.3% hits | AID 602163; in the data active means activation above about 7.5%;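 further: 0% = vehicle and 100% = reference activator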
NadD block: NadD (S. aureus) enzyme inhibition; purified NadD enzyme, colorimetric absorbance read-out; inhibition, % at 20 µM; 360,000 compounds, 0.78% hits; AID 602399; in the data active means inhibition above about 26%
MsrA inh: bovine MsrA inhibition; inhibition, % at 15.5 µM; AID 651718; 360,000 compounds, 0.75% hits; purified bovine MsrA, absorbance read-out; in the data active means inhibition above about 4.5%;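 further: 0% = vehicle wells with enzyme and 100% = reference inhibitor wells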
rCAG RNA binder: binds r(CAG) RNA repeats; r(CAG) RNA repeat, TO-PRO-1 dye displacement fluorescence; inhibition, % at 3 µM; 370,000 compounds, 1.3% hits; AID 651821;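 active means inhibition above the plate cutoff, the mean of all test compounds on that plate plus 3 SD, cut at about 35% in these data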;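 further: 0% = DMSO alone and 100% = 100 µM mitoxantrone as full dye displacement; higher means more dye released from RNA so lower well fluorescence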
NadD inh conf: NadD (S. aureus) inhibition, single concentration confirmation. shares compounds with NadD block. purified S. aureus NadD, colorimetric enzyme assay. inhibition, % at 20 µM. 2,000 compounds, 13% hits. AID 624309; in the data active means inhibition mostly above about 42%, no sharp cut-off; inactive means mostly below about 42%
An asterisk follows results filed as active; · = not tested or not shown.

SMILES | bovine MsrA act | NadD block | MsrA inh | rCAG RNA binder | NadD inh conf
COc1ccccc1/C=C/C(=O)NC(=S)Nc1ccc(S(=O)(=O)N(C)c2ccccc2)cc1 | -2 | 34* | 0 | 6 | 6
CC1(C(=O)Nc2ccc3c(c2)OCCO3)CN(S(C)(=O)=O)CC(=O)N1CC(F)(F)F (centres undefined) | · | · | -1 | -1 | ·
CCOc1ccc(-c2n[nH]c(=S)c3ccccc23)cc1 | -1 | -1 | 1 | 7 | ·
O=C1c2cccc3c([N+](=O)[O-])ccc(c23)C(=O)N1c1ccc(Cl)cn1 | 1 | 2 | 0 | -14 | ·
CCCCC(=O)Nc1nnc(C2=COCCO2)o1 | -7 | -2 | 1 | 3 | ·
O=[N+]([O-])c1ccc(N2CCN(S(=O)(=O)c3ccc(Cl)cc3)CC2)cc1NCc1cccnc1 | -9 | 32* | 1 | -1 | 23
Cc1noc(NS(=O)(=O)c2ccc(NC(=O)CSc3n[nH]c(-c4ccccc4)n3)cc2)c1C | -4 | 8 | -1 | 34 | ·
CC(C)(C)OC(=O)CC[C@@H](C(=O)NCCCCCCCCCCC(=O)N1CCN(C(=O)OC(C)(C)C)CC1)n1cc(CCCCCNC(=O)OC(C)(C)C)nn1 | -9 | 32* | 2 | 1 | -4
CCc1cc(C(=O)N2CCCC(N3CCN(c4cccc(C(F)(F)F)c4)CC3)C2)n(C)n1 (centres undefined) | -5 | 38* | -1 | -10 | -2
Cc1ccc2[nH]c3nc(N/N=C/c4cccc(O)c4)nnc3c2c1 | -5 | 17 | 0 | 24 | ·
CCOC(=O)C(=O)/C(C#N)=C/Nc1ccc(F)cc1 | -4 | 4 | 0 | 2 | ·
N#CC1=C(N)n2c(s/c(=C\c3cccs3)c2=O)=C(C#N)C1c1cccs1 (centres undefined) | -3 | 49* | 2 | 51* | 5
O=c1[nH]c2ccc(Cl)cc2c(-c2ccccc2)c1SC(=S)N1CCCCC1 | -1 | 37* | 1 | 9 | 7
COc1cccc(-c2cccc(-c3nc(C(=O)NCc4ccc5c(c4)OCO5)cc4c3[C@H](CCO)N(S(=O)C(C)(C)C)C4)c2)c1 (some centres undefined) | 1 | 27 | 0 | 19 | ·
O=C(NCc1ccco1)c1cccc2c1C(=O)c1ccc(/C=C/c3ccccc3)cc1S2(=O)=O | -4 | 48* | 3 | 39* | 46*
CCOc1ccccc1NC(=O)c1c(NC(=O)CCC(=O)O)sc2c1CCCCC2 | -4 | 17 | 2 | 27 | ·
COc1cc(NC(=O)CSc2ncnc3sc4c(c23)CCC(C)C4)c(C(=O)O)cc1OC (centres undefined) | 0 | 36* | -1 | 13 | 21
C=C(C)[C@@H]1CCC2(C(=O)O)CC[C@]3(C)[C@H](CC[C@@H]4[C@@]5(C)CCC(=O)C(C)(C)[C@@H]5CC[C@]43C)[C@@H]12 (some centres undefined) | -3 | 48* | 1 | 4 | 21
Cc1c(N2C(=O)c3ccccc3C2=O)c(=O)n(-c2ccccc2)n1C | -2 | -2 | 0 | -1 | ·
Cc1ccc(S(=O)(=O)/N=C2\C=C(Nc3ccc(O)cc3)C(=O)c3ccccc32)cc1 | 2 | 6 | · | · | ·
CCCCCCOc1ccc(N2C(=O)CC(S/C(N)=N/N=C(\C)c3cccs3)C2=O)cc1 (centres undefined) | 7 | 17 | 2 | 27 | ·
Cc1ccc(N=C2SC(C(=O)Nc3ccc(OC(F)(F)F)cc3)C(N)=C2C(=O)Nc2c(C)cc(C)cc2C)cc1 (centres undefined) | -3 | 33* | 2 | 26 | 38
O=C(Cc1csc(Nc2nc(=S)[nH]c3ccccc23)n1)NCc1ccccc1Cl | -5 | -3 | 0 | 6 | ·
Cc1cccc(C(=O)Oc2c(Br)cc(Br)cc2/C=N/NC(=O)c2ccncc2)c1 | -2 | -12 | -1 | 2 | ·
Oc1ccc(C[C@H]2CNC(=S)N2CC2CCCN2C[C@H](Cc2ccccc2)N2C[C@H](Cc3ccc(O)cc3)N(CC3CCCCCC3)C2=S)cc1 (some centres undefined) | -13 | 48* | -1 | 12 | 21
SMILES | bovine MsrA act | NadD block | MsrA inh | rCAG RNA binder | NadD inh conf
O=C(Nc1ccc(N2CCCC2)cc1)c1ccc(Br)cc1 | -5 | 29* | 0 | 6 | -2
CCn1cc(C(=O)Nc2ncccc2O)c(=O)c2cc(F)c(N3CCN(C(=O)c4ccco4)CC3)cc21 | 0 | 12 | 2 | 4 | ·
O=C(O)c1ccc(N/N=C/c2ccc(C(F)(F)F)cc2)cc1 | -5 | -9 | 4 | 19 | ·
COc1cc(C(=O)Oc2cccnc2)cc(OC)c1OC | 0 | 1 | 0 | -2 | ·
O=C(Cc1cc(=O)[nH][nH]1)N/N=C/C=C/c1ccccc1 | 0 | 34* | 1 | 29 | 64*
O=S1(=O)c2c(cccc2N2CCC[C@H]2CO)O[C@@H]2CCN1C2 | · | · | · | 6 | ·
O=c1[nH]c(=S)[nH]c2c1[C@H](C1CC1)O[C@H](CCc1ccccc1)C2 | -1 | 0 | 1 | 0 | ·
O=S(=O)(c1ccc(NC(=S)N/N=C/c2ccc(Oc3ccccc3)cc2)cc1)N1CCOCC1 | -7 | 28* | 2 | 6 | -3
OC(CNCCC1C=Nc2ccccc21)Cn1c2ccc(Cl)cc2c2cc(Cl)ccc21 (centres undefined) | -3 | 34* | -1 | 15 | 20
CCOC(=O)c1cc(S(=O)(=O)N(C)Cc2ccccc2)cn1C | -2 | -4 | -1 | -3 | ·
O=C(Nc1cccc(S(=O)(=O)NCc2ccco2)c1)c1cc(-c2ccccc2)nc2ccccc12 | -3 | 35* | 2 | 16 | 32
O=C(/C=C/Nc1ccc(S(=O)(=O)Nc2ncccn2)cc1)c1ccc(Cl)c(Cl)c1 | -3 | 40* | -1 | 7 | 3
NC(CSC(c1ccccc1)(c1ccccc1)c1ccc2c(c1)OCO2)C(=O)O (centres undefined) | 0 | 31* | 0 | 13 | 33
O=C(c1ccc2c(c1)[nH]c(=S)n1c3ccccc3nc21)N1CCN(c2cccc(Cl)c2)CC1 | -1 | 39* | 0 | 8 | 9
Cc1cc(-c2cc(N)n(-c3ccccc3)n2)c(C)n1C1CCCC1 | -1 | 32* | 1 | 11 | 12
Cc1cccc(N=C2NC(=O)/C(=C/c3cccs3)S2)c1 | -5 | -3 | 3 | 22 | ·
Cc1ccccc1C1C(C#N)=C2N=C(N)c3c(sc4c3CCCCC4)N2C2=C1C(=O)CCC2 (centres undefined) | -2 | 43* | · | · | 40
Cc1cc(-c2ccc(C)c(S(=O)(=O)NCc3ccc(OC(C)C)cc3)c2)on1 | -4 | -7 | 1 | -2 | ·
